Assay outcomes (PubChem)
Shown are actives, neighbours in structure and some others; about 14% of the full set was active somewhere.
USP8 inh = blocks human USP8 ubiquitin-rhodamine cleavage | P40818 | purified USP8, Ub-rhodamine cleavage fluorescence, 30 min | inhibition, % at 20 µM | actives 4.2% (n = 47,000) | AID 1645853
USP30 block = human USP30 deubiquitinase inhibition | Q70CQ3 | purified USP30, Ub-rhodamine cleavage fluorescence | inhibition, % at 25 µM | actives 5.3% (n = 47,000)
USP28 block = human USP28 deubiquitinase inhibition; Q96RU2; purified USP28, Ub-rhodamine cleavage fluorescence, 30 min; inhibition, % at 25 µM; actives 3% (n = 47,000); AID 1645857
Target sequence (Q96RU2 whole entry, looked up): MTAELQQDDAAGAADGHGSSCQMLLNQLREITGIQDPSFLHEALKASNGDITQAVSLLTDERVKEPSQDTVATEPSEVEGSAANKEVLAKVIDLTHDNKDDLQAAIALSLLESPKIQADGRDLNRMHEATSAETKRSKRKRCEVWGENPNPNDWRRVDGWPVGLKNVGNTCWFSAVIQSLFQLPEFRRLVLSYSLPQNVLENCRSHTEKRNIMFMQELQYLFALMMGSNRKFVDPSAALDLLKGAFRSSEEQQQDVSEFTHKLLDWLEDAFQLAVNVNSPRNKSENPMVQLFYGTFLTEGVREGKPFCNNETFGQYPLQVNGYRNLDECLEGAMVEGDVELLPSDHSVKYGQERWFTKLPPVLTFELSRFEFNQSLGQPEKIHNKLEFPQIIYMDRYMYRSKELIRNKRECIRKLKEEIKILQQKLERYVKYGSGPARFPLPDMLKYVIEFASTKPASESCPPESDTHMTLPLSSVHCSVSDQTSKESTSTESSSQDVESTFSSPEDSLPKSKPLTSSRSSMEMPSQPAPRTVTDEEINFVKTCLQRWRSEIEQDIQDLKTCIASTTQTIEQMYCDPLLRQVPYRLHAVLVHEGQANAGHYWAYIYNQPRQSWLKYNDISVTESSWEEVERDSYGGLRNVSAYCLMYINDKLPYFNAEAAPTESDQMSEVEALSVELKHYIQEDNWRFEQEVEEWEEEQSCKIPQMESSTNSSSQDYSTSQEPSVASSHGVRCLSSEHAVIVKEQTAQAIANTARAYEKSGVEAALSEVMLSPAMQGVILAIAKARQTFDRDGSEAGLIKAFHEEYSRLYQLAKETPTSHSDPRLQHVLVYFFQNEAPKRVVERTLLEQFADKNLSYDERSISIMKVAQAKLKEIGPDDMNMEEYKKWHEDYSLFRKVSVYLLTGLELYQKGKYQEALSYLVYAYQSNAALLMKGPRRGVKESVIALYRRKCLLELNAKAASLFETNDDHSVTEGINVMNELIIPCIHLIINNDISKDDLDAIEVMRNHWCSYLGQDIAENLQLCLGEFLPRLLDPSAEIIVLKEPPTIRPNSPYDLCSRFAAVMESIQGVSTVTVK
USP17 block = inhibitors of human USP17 deubiquitinase; actives 6.5% (n = 47,000); AID 1645855; inhibition, % at 50 µM; purified USP17, Ub-rhodamine cleavage fluorescence, 3 h
Large screens that a line does not name were inactive. Cut-off read from the data, not from the text of the source: active = inhibition above about 30%; inactive = the rest.

O=C(CCn1c(=O)c2ccccc2n(Cc2ccc(F)cc2Cl)c1=O)NCc1ccco1	USP8 inh 47.8, USP17 block 38.2
COc1ccc(N(CC(=O)Nc2ccc(OC)c(OC)c2)S(=O)(=O)c2c(C)nn(C)c2C)cc1	USP30 block 40.7
COc1ncccc1C(=O)N1CCN(C2CCN(Cc3ccc(C)cc3)CC2)C(=O)C1	none
O=C(NCc1ccc(F)cc1)c1nnc(Cc2ccc(Cl)cc2)o1	none
Cc1cccc(NC(=O)Cn2c(=O)n(Cc3ccc(F)cc3)c(=O)c3sccc32)c1	USP30 block 35.3, USP17 block 68.6
O=C(Cc1ccc(N2CCCC2=O)cc1)Nc1cccc(-c2nc3ccccc3s2)c1	none
Cc1ccc(Cl)cc1NC(=O)c1ccc(C(=O)c2ccccc2)cc1	none
CCOc1ccc(NC(=O)CNc2nc(Nc3ccc(OC)cc3)nc(Nc3ccc(OC)cc3)n2)cc1	USP30 block 68.7, USP17 block 57.5
Cc1c(C(=O)N2CCC[C@H]2[C@H](O)c2nccs2)oc2ccccc12	none
CC1CCN(c2ccc3nnc(CCC(=O)NCc4ccco4)n3n2)CC1	none
COc1cc(NC(=O)c2cc(-c3ccncc3)n(-c3ccc(F)cc3)n2)cc(OC)c1	USP28 block 71
Nc1c2c(nc3cc(Cl)ccc13)CCCC2=O	USP8 inh 45
CC(C)(C)c1ccc(OCC(=O)Nc2ccc(N3CCCCC3)cc2)cc1	none
O=C(Cc1ccc(Cl)c(Cl)c1)Nc1ccccc1N1CCCCC1	none
CCOC(=O)c1cnc2c(cnn2C)c1NCc1ccc(OC)cc1	none
COc1cccc(Cn2nc3n(C(C)C)c(=O)c4ccc(C(=O)NCC(C)C)cc4n3c2=O)c1	USP17 block 33
Cc1ccccc1N1CCN(C(=O)c2snc3c(=O)n(C)c(=O)[nH]c23)CC1	none
O=C(Cn1cnc2ccccc2c1=O)NC1CCCC1	none
CCOC(=O)N1CCCC(C(=O)N2CCc3[nH]c4ccccc4c3C2)C1 (stereo not given)	none
CSc1ccccc1NC(=O)c1ccc(N2CCOCC2)nn1	none (no result: USP17 block)
CCOc1ccc(NC(=O)Cn2c(=O)n(CCCCCC(=O)NCc3ccc(F)cc3)c(=O)c3sccc32)cc1	USP8 inh 68.9, USP30 block 48.6, USP17 block 42.9
CC(=O)N1CCn2c(c(C(=O)Nc3ccccc3)c3cccnc32)C1	none
Cc1cc(C)c(NC(=O)CSc2nc3nccnc3c(=O)n2Cc2ccccc2Cl)c(C)c1	USP28 block 37, USP17 block 49
Cc1nc2ccccn2c1CC(=O)Nc1cccc(C2CCc3nncn3C2)c1 (stereo not given)	USP8 inh 35.9
CCCc1nc2ccccc2n1CC(=O)N1CCc2ccccc21	none
Cc1ccc(OCc2nc3ccccc3n2Cc2ccc(F)cc2)cc1	USP17 block 34
CCOC(=O)c1csc(-c2ccc(F)cc2F)n1	USP28 block 42.0
Fc1cccc(Nc2nc(-c3ccccn3)nc3ccccc23)c1	USP17 block 43
COc1cccc(NC(=O)Cn2c(=O)n(-c3ccccc3)c3ncccc32)c1	none
Cc1[nH]c2ccccc2c1CCNC(=O)c1cc2cc(Cl)ccc2oc1=O	USP8 inh 56
CC(C(=O)Nc1cc(Cl)cc(Cl)c1)n1cnc2scc(-c3ccc4c(c3)CCCC4)c2c1=O (stereo not given)	none
COc1cc2c(c(OC)c1OC)-c1ccc(N3CCN(Cc4ccc5c(c4)OCO5)CC3)c(=O)cc1[C@@H](NC(C)=O)CC2	USP8 inh 45
CCCCN(Cc1ccccc1)C(=O)c1cc2c(=O)n3cccc(C)c3nc2n1Cc1ccccc1	none
Cc1cc2nccc(C3CCN(C(=O)COc4cccnc4)CC3)n2n1	USP8 inh 49
O=C1C2Cc3c([nH]c4ccccc34)C(c3ccccc3)N2C(=O)CN1CC1CCCO1 (stereo not given)	none
COc1cc2c(c(OC)c1OC)-c1ccc(N3CCN(C)CC3)c(=O)cc1[C@@H](NC(C)=O)CC2	none
Cc1nn(-c2ccc(Cl)cc2)c2[nH]c(=O)c(CNCc3cccs3)cc12	USP8 inh 77
COc1cccc(Cn2cnc3c(NS(=O)(=O)c4ccc(Cl)cc4)c(C)c(C)cc32)c1	USP8 inh 49
